{"source": "PubChem BioAssay AID488933", "about": "(Broad Institute, 2010)", "test": "NIH-3T3 viability loss with fluconazole – cell-based, Alamar Blue, dry powder, set 3, cytotoxicity control for reversing antifungal drug resistance, dose response (AID 488933)", "note": "Potency and affinity values are given separately. Calls of active or inactive are those of the source.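 Rule for the calls: active = compounds lowering the cell viability signal, with fitted half-maximal dose at most ten times the top valid dose; inconclusive = flat partial drop of 30 to 70 percent, or poor fit; inactive = flat near zero, weak potency, or rising signal.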", "data": [{"compound": "O=C(c1ccc(Cl)cc1)N1CCN(c2cccc(C(F)(F)F)n2)CC1", "values": [{"measurement": "outcome", "value": "inactive"}]}, {"compound": "Cn1ccnc1N1CCN(C(=O)c2ccc(Cl)cc2)CC1", "values": [{"measurement": "outcome", "value": "inactive"}]}, {"compound": "CCCCC(=O)N1CCN(c2ccccn2)CC1", "values": [{"measurement": "outcome", "value": "inactive"}]}, {"compound": "O=C(c1ccc(Cl)cc1)N1CCN(c2nc3ccccc3s2)CC1", "values": [{"measurement": "outcome", "value": "inactive"}]}, {"compound": "N#Cc1cccnc1N1CCN(C(=O)c2ccc(Cl)cc2)CC1", "values": [{"measurement": "outcome", "value": "inactive"}]}, {"compound": "Cc1ccc(N2CCN(C(=O)c3ccc(Cl)cc3)CC2)nn1", "values": [{"measurement": "outcome", "value": "inactive"}]}, {"compound": "c1ccc(N2CCNCC2)nc1", "values": [{"measurement": "outcome", "value": "inactive"}]}, {"compound": "Cc1ccc(C(=O)N2CCN(c3ccccn3)CC2)cc1", "values": [{"measurement": "outcome", "value": "inactive"}]}, {"compound": "N#Cc1ccc(C(=O)N2CCN(c3ccccn3)CC2)cc1", "values": [{"measurement": "outcome", "value": "inactive"}]}, {"compound": "COc1ccc(C(=O)N2CCN(c3ccccn3)CC2)cc1", "values": [{"measurement": "outcome", "value": "inactive"}]}, {"compound": "COCCC(=O)N1CCN(c2ccccn2)CC1", "values": [{"measurement": "outcome", "value": "inactive"}]}, {"compound": "O=C(c1cccc(Cl)c1)N1CCN(c2ccccn2)CC1", "values": [{"measurement": "outcome", "value": "inactive"}]}, {"compound": "O=C(c1ccc(Cl)cc1)N1CCN(c2ncccc2C(F)(F)F)CC1", "values": [{"measurement": "outcome", "value": "inactive"}]}, {"compound": "O=C(c1ccc(Cl)cc1)N1CCN(c2ncccn2)CC1", "values": [{"measurement": "outcome", "value": "inactive"}]}, {"compound": "COc1cccnc1N1CCN(C(=O)c2ccc(Cl)cc2)CC1", "values": [{"measurement": "outcome", "value": "inactive"}]}, {"compound": "O=C(c1ccc(Cl)cc1)N1CCN(c2cnccn2)CC1", "values": [{"measurement": "outcome", "value": "inactive"}]}, {"compound": "O=C(c1ccc(Cl)cc1)N1CCN(c2nccs2)CC1", "values": [{"measurement": "outcome", "value": "inactive"}]}, {"compound": "Cc1cccc(N2CCN(C(=O)c3ccc(Cl)cc3)CC2)n1", "values": [{"measurement": "outcome", "value": "inactive"}]}, {"compound": "O=C(c1ccc(Cl)cc1)N1CCN(c2nc3ccccc3o2)CC1", "values": [{"measurement": "outcome", "value": "inactive"}]}, {"compound": "CC(C)C(=O)N1CCN(c2ccccn2)CC1", "values": [{"measurement": "outcome", "value": "inactive"}]}, {"compound": "O=C(c1ccc(F)cc1)N1CCN(c2ccccn2)CC1", "values": [{"measurement": "outcome", "value": "inactive"}]}, {"compound": "Cc1ccc(N2CCN(C(=O)c3ccc(Cl)cc3)CC2)nc1", "values": [{"measurement": "outcome", "value": "inactive"}]}, {"compound": "CC(C)C(=O)N1CCN(c2ccnc3cc(Cl)ccc23)CC1", "values": [{"measurement": "outcome", "value": "inactive"}]}, {"compound": "O=C(c1ccccc1Cl)N1CCN(c2ccccn2)CC1", "values": [{"measurement": "outcome", "value": "inactive"}]}, {"compound": "O=C(C1CCCCC1)N1CCN(c2ccccn2)CC1", "values": [{"measurement": "outcome", "value": "inactive"}]}, {"compound": "O=C(c1ccc(Cl)cc1)N1CCN(c2ccc(C(F)(F)F)cn2)CC1", "values": [{"measurement": "outcome", "value": "inactive"}]}, {"compound": "Cc1ccnc(N2CCN(C(=O)c3ccc(Cl)cc3)CC2)c1", "values": [{"measurement": "outcome", "value": "inactive"}]}]}
